Experiments:
Assay in all cases: PBM binding z-score (relative to random genomic background probes); higher = stronger binding; sequences stand for … in GC…GCGATTGACAGCGTAGAATGAAGG
[1] = test system: RARb homodimer (NR concentration 270 nM)
Outline: (§1)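 Regression normalization was applied to scanned fluorescence from custom Agilent 4×180K protein-binding microarrays. Before scanning, arrays were incubated 1 h with ligand-free nuclear receptor dimers, and binding was detected with antibodies against each partner (one per run). Binding z-scores use the random background probes as reference.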

[2] = test system: RARg:RXRa (NR concentration 270 nM, RXRa partner concentration 90 nM)
Outline: as §1

[3] = test system: RARg homodimer (NR concentration 270 nM)
Outline: as §1

[4] = test system: RXRa DBDmut IVT, anti-RXR (DBD mutation: RXRa K156A/R161A, NR concentration 90 nM)
Outline: as §1

[5] = test system: RXRa homodimer (NR concentration 180 nM)
Outline: as §1

[6] = test system: THRa:RXRa (NR concentration 90 nM, RXRa partner concentration 90 nM)
Outline: as §1

[7] = test system: THRa homodimer (NR concentration 90 nM)
Outline: as §1

[8] = test system: VDR:RXRa (NR concentration 270 nM, RXRa partner concentration 90 nM)
Outline: as §1

[9] = test system: VDR homodimer (NR concentration 270 nM)
Outline: as §1

Sequence | PBM binding z-score [1] | PBM binding z-score [2] | PBM binding z-score [3] | PBM binding z-score [4] | PBM binding z-score [5] | PBM binding z-score [6] | PBM binding z-score [7] | PBM binding z-score [8] | PBM binding z-score [9]
CCTACTGGGCCACGAAAGGTCATGGATTCAGTGA | 4.94 | 5.28 | 4.71 | -0.0305 | 6.03 | 3.97 | 1.17 | 4.1 | 1.35
TCTCGGAGGACACGAAGGTCAGATCTTTCCAGAG | 3.7 | 3.45 | 4.36 | 1.15 | 2.48 | 2.94 | 0.979 | 2.61 | 2.36
ACTAGCAGGCCAAGGGTCACTCCAGATTAGTCCG | 3.65 | 3.77 | 3.48 | 0.274 | 3.74 | 2.55 | 0.269 | 2.32 | 1
ACAGAAAGGTGAGTGAAGGTAACTCAGCTGGACG | 1.15 | 1.58 | 1.59 | -0.371 | 1.28 | 2.58 | -0.361 | 0.368 | -0.509
CGTCCAAGGTCAAAGAGGTCAGTGAATGCCGAGT | 5.66 | 7.1 | 7.62 | 4.35 | 7.47 | 4.48 | 3.36 | 7.77 | 6.32
ACTAGCAGGCCAATGGTCACTCAAGATTAGTCCG | 0.496 | 0.131 | 0.545 | -0.107 | 0.0416 | -0.312 | -0.672 | -0.614 | -0.707
TCTAGTTGGTCAAGGGTCACACACTCGAAATGCG | 4.19 | 5.29 | 4.87 | 1.59 | 6.31 | 3.13 | 1.47 | 4.32 | 2.76
TTACCAAGGTGAAGGTCTTTGATCCCTCTGTAGA | 0.775 | 0.2 | 0.513 | -0.154 | 0.759 | 1.73 | 0.592 | -0.00925 | -0.396
CCTACTCGGCCAAGGTCATTGATCAGTCAAAGCA | 3.33 | 3.95 | 3.71 | 2.24 | 3.6 | 3.36 | 2.98 | 3.51 | 3.83
ACTAGTTCGTCAGCTGAGGTCACACACAATTCGG | 4.27 | 4.08 | 3.93 | 3.38 | 4.37 | 4.66 | 5.07 | 4.7 | 4.73
TGAATGAGGTTATAAGATCAGGAAACGTTGCAAA | 0.0307 | 1.61 | 0.861 | 0.926 | 2.21 | 1.77 | -0.0709 | 1.01 | 0.225
TAGCCTAGGGCATGGGCCAGTATACCACGCGAAC | 0.79 | 0.484 | 0.834 | -1.24 | 0.135 | -0.0791 | 0.0268 | -0.452 | -0.21
ATCTCTAGGTAAAGGTTCAGTGAATCCCGAGGAT | 1.24 | 1.03 | 1.05 | 0.869 | 1.01 | 1.1 | 0.351 | 1.09 | 1.99
GCAGACTGGTGAAACGCAGGTAACTCAGGGTGGC | -1.13 | -0.789 | -0.946 | -1.05 | -0.735 | 0.213 | -0.648 | -0.985 | -1.15
ACTAGCAGGCTAAGGGTCACTCAAGATTAGTCCG | 3.89 | 3.88 | 3.65 | 0.904 | 4.18 | 2.6 | -0.003 | 2.97 | 1.01
TTACCAAGGTGAAAGGTCGTAGATGCACGCCTTG | 2.48 | 4.5 | 2.1 | -0.0824 | 6.49 | 3.42 | 0.581 | 3.04 | 0.0396
TCATATAGGTAAACAGGTGAACGTCCGTAAGTTA | 0.948 | 0.887 | 0.712 | 1.31 | 1.28 | 1.12 | 0.353 | 1.19 | 0.243
CCTTACGGGTCAAGGTTAAAGCACGGGTGGTACG | 3.57 | 5.08 | 4.78 | 0.827 | 5.39 | 3.06 | 1.01 | 3.5 | 1.43
TTACCAATGTGAAAGGTCGTTGATGCACGCCTTG | 1.76 | 1.76 | 0.967 | 0.906 | 3.08 | 1.44 | 0.0994 | 2.08 | 1.66
ACTTACGGGTCATCGAGGTTATAGCACGCGTATA | 3.64 | 5.43 | 4.96 | 2.98 | 6.18 | 4.03 | 1.28 | 7.51 | 4.26
CGGCCTAGGTCAGGGCCAGTATAGGAGGAACGTT | 2.4 | 2.84 | 3.41 | -0.731 | 1.5 | 1.8 | 0.0895 | 0.12 | -0.395
ACTATTAGATGACTTAGGGCAACCGATACGACGC | 1 | 0.918 | 1.25 | 0.754 | 0.767 | 1.04 | 0.469 | 0.293 | 0.377
CCTATTAGTTGACCATAAGGGCAACCGTAGCTCG | 1.93 | 1.09 | 1.25 | 0.707 | 0.63 | 1.92 | 1.29 | 0.674 | 0.902
CCTCGGAGGACAACAAGAGGTCAGAGCTGCCAGA | 3.8 | 4.13 | 3.8 | 0.726 | 2.93 | 2.86 | 0.992 | 2.88 | 1.54

Sequence | PBM binding z-score [1] | PBM binding z-score [2] | PBM binding z-score [3] | PBM binding z-score [4] | PBM binding z-score [5] | PBM binding z-score [6] | PBM binding z-score [7] | PBM binding z-score [8] | PBM binding z-score [9]
ATCTCTCGGTAAGACTCAGTTCAGTGAAGAACGC | 1.05 | 0.265 | 0.481 | 0.833 | 0.224 | 0.746 | 1.17 | 0.848 | 2.06
CCTACTGGGCCAAAAAGGTCATTGACGCCGATAA | 4.4 | 4.59 | 4.36 | 0.774 | 4.9 | 3.02 | 0.658 | 4.36 | 2.4
TCTTGTAGATCAATGGAGGTTAAGAAAGTGCGCT | 0.785 | 0.419 | 0.147 | 0.79 | 0.919 | 2.03 | -0.299 | 1.38 | 0.227
CCGAGTAGGTTATGGGGCTTTCAGGCAACGGTGA | 0.416 | 0.0177 | 0.1 | -0.273 | 0.293 | 0.519 | 0.657 | -0.375 | 0.00532
CCTACTGGGCCATCAAGTCATTGATATCAACGTT | 0.27 | 0.122 | 0.368 | 0.0115 | -0.103 | -0.116 | -0.0575 | -0.0971 | -0.205
CGTCCGAGGTCAGCAGGTCAGTGAAAGCGACGTG | 4.89 | 6.81 | 7.31 | 2.99 | 6.26 | 4.09 | 2.53 | 4.86 | 2.44
ACTATAAGTTGACTTAGGGCAACCGATACGACGC | 1.03 | 1 | 1.11 | 0.718 | 0.692 | 2.4 | 0.322 | 0.769 | 0.647
ATCTAAAGGTCGAGGTGAGTATAGAGAAAGGGAA | 3.3 | 4.54 | 4.69 | 1.33 | 4.82 | 3.09 | 1.31 | 3.08 | 0.632
CGAACTAGGTCATCCTGGACAGTGAATACATTGA | 2.86 | 3.82 | 4.56 | 2.37 | 2.67 | 2.89 | 1.35 | 2.56 | 1.5
TCTATTAGTTGAGGGGCAACCGACGAGTCCGTTT | 0.835 | 0.29 | 0.252 | 1.83 | 0.746 | 0.432 | 0.237 | 0.965 | 1.19
ACTGTTAGTTGACTTAGGGCAACCGATACGACGC | 1.09 | 1.22 | 1.25 | 0.609 | 0.472 | 1.51 | 0.731 | 0.59 | 0.453
CCTACTGAGCCATCAGGTCATTGATATCAACGTT | 2.7 | 1.5 | 1.69 | 1.17 | 1.42 | 3.37 | 3.52 | 2.15 | 2.2
ATACCACGGTGATCGTGAGGTCGTTGATACTAAC | 1.47 | 0.858 | 0.379 | 0.514 | 1.1 | 2.65 | 2.42 | 1.93 | 2.44
AGAATGAGGTTAAGATCATGGAAACAGAATACAT | 0.492 | 1.94 | 1.49 | 0.788 | 2.62 | 2.2 | 0.477 | 1.28 | 0.212
AGAATGAGGTTATACGTAGAACAGGGAAGAAAGT | 0.739 | 1.6 | 1.14 | 1.5 | 2.13 | 2.04 | 0.323 | 1.26 | 1.03
CGAACGAGGGAATGAGTTGATAGCAAATGCCGAT | -0.933 | -0.383 | 0.11 | -0.064 | -0.465 | -0.489 | -0.692 | -0.28 | 0.188
ATACCAAGGTGATCGCGAGGTCGTTGATACTAAC | 1.51 | 2.37 | 0.886 | 0.551 | 1.42 | 3.11 | 1.61 | 3.37 | 2.67
CCTGCTGGGCCAAAAAGGTCATTGATGCCGATAA | 4.32 | 4.6 | 4.17 | 0.818 | 4.91 | 3.12 | 0.279 | 4.84 | 2.58
TCTCGGAGGACACGAAAGGTCAGACCTCGACATC | 4.65 | 4.84 | 5.27 | 1.39 | 4.1 | 3.73 | 1.55 | 3.52 | 1.14
AATAAAGGGTCACTAGGCCAGAGTAGGTACGAAT | 4.18 | 5.83 | 6.43 | 2.48 | 5.89 | 2.82 | 0.263 | 4.04 | 2.36
TCATATATGTAAACAGGTGAAAGTCCGTAAGTTA | 0.609 | 0.551 | 0.376 | 1.85 | 0.989 | 0.84 | 0.27 | 1.31 | 0.413
ATATGTCGGTTACATCCGGGTCATTCAGGCTATG | 2.58 | 2.37 | 1.71 | 0.511 | 2.45 | 3.31 | 2.52 | 3.53 | 3.41
ATCTCTAGGTAACAAGTACAGTGAAAGAGAGGAC | 0.631 | 0.905 | 0.824 | -0.118 | 0.349 | 1.12 | 0.739 | 0.429 | 0.41
TAGCCTAGGTCAGCTCGGGCCAGTATACGCTATA | 2.59 | 3.06 | 4.25 | -0.297 | 1.54 | 4.27 | 0.31 | 0.763 | -0.788
